The list is not random: actives were taken first. Their share in the collection is about 1.3%.
CRFBP-R2 block = antagonists of CRF-BP/CRF-R2 complex, primary screen, cell-based, HEK293, calcium dye fluorescence, uHTS; CRF-induced calcium fluorescence; inhibition, % at 11.8 µM; 350,000 compounds, 0.59% hits;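 active = inhibition of the ligand-induced calcium signal above about 50% at the single tested concentration, limit read from the data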
CRFBP-R2 agonist = agonists of CRF-BP/CRF-R2 complex, primary screen, cell-based, HEK293, calcium dye fluorescence, uHTS; activation, % at 13.2 µM; 350,000 compounds, 0.46% hits; AID 588473, 2011; CRF-binding protein / CRF receptor 2 complex (human); calcium dye fluorescence (FLIPR); percent of saturating CRF peptide response;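 active = activation of at least 50%, plus an integration ratio under a set limit after plate pattern correction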;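 note: plate controls were neutral control wells without compound for no effect and CRF at EC100 for full effect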
Cardiac RTF inh = cardiac RTF calcium sensitivity inhibitors, primary screen, biochemical, IANBD-TnC fluorescence, EC70 calcium. IANBD-labeled cardiac RTF, Ca2+ fluorescence. AID 493244, 2011. 340,000 compounds, 0.12% hits. inhibition, % at 7.15 µM;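 active = inhibition above the mean inhibition of all tested compounds plus 3 SD, cut at about 17% in these data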;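 note: assay run at fixed EC70 calcium of 1.6 mM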
cardiac RTF act = cardiac RTF calcium sensitivity activators, primary screen, biochemical, IANBD-TnC fluorescence, EC20 calcium | Troponin I, cardiac muscle (Homo sapiens) + Troponin T, cardiac muscle (Homo sapiens) + … | IANBD-labeled TnC RTF fluorescence at EC20 calcium; 0% EC20 calcium, 100% full calcium | activation, % at 7.2 µM | 340,000 compounds, 0.24% hits | AID 493008, 2010;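 active = activation above the mean over all tested compounds plus 3 SD, cut at about 30% in these data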;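 note: rise in fluorescence read as greater calcium sensitivity of cardiac thin filaments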
An asterisk follows results filed as active; · = no result shown.

SMILES	CRFBP-R2 block	CRFBP-R2 agonist	Cardiac RTF inh	cardiac RTF act
CCN(CC)c1ccc(/C=C(\C#N)C(N)=S)cc1	-56.1	72.1*	-281.5	200.0*
COc1ccc(COC(=O)c2ccc(Br)c(S(=O)(=O)N3CCOCC3)c2)cc1F	-6.7	6.9	7.2	-3.2
COc1ccc(C(=O)/C=C2\Sc3ccccc3N2C)cc1	-4.0	0.2	·	·
COc1ccc(OC)c(CNc2ccc([N+](=O)[O-])cc2C)c1	19.0	0.0	-2.0	2.5
CCOc1ccccc1N(CC(=O)N1CCC(C)CC1)S(=O)(=O)c1ccc(C)cc1	-8.5	0.4	-1.3	-7.5
COc1ccc(C(C)=O)cc1CSc1nnc2c(Cl)cc(Cl)cn12	54.8*	-4.0	-15.1	5.7
Cn1cccc1Cc1nnc(SCC(=O)N2CCN(c3ccccc3)CC2)n1-c1ccc(F)cc1	51.5*	-2.2	-16.9	2.7
C=CCN1C(=O)/C(=C/c2ccc(O)cc2)S/C1=N/c1nccs1	-73.0	65.2*	-5.2	0.9
O=C(/C=C/c1ccccc1)N1CCC(N2CCC(C(=O)N3CCOCC3)CC2)CC1	-2.1	-1.2	-2.6	-5.6
Cc1nn(-c2cc(C(F)(F)F)ccc2Cl)c2nc(C(Cl)(Cl)Cl)[nH]c(=O)c12	52.1*	0.5	-1.3	-3.4
Oc1ccccc1C=NCCN1CCN(CCN=Cc2ccccc2O)C1c1ccccc1O (stereo not given)	66.2*	-4.7	1.9	2.7
C/C(=N\OC(=O)c1ccc(OC(C)C)cc1)c1ccc(C)c(C)c1	72.7*	-1.7	4.6	-6.0
Cc1c(C(=O)O)cccc1-n1c(C)cc(/C=C(/C#N)C(=O)NCc2ccccc2)c1C	24.9	-1.6	·	·
CCOc1ccc(-n2c(C)cc(/C=C3/C(=N)N4C(=NC3=O)SN=C4S(C)(=O)=O)c2C)cc1	93.1*	1.7	-8.6	-2.9
COCCn1c(SCC(=O)Nc2cc(C)on2)nnc1-c1ccccc1	11.1	-1.7	1.8	-0.8
COc1cc(N)c2ncccc2c1Br	-10.1	1.5	5.7	-5.2
CC(C)CNC(=O)CN1c2cccc3cccc(c23)S1(=O)=O	78.6*	0.8	-3.2	-0.6
CC(C)CN(C(=O)COc1ccc(-c2nnco2)cc1)C1CCS(=O)(=O)C1 (stereo not given)	-30.1	5.2	-6.1	-5.0
C[C@H]1O[C@@H](O[C@H]2CC[C@@]3(C)C(CC[C@]4(C)C3C=C[C@]35OC[C@@]6(CCC(C)(C)C[C@H]63)[C@@H](O)C[C@]54C)[C@]2(C)CO)[C@H](O)[C@@H](O[C@@H]2O[C@H](CO)[C@@H](O)[C@H](O)[C@H]2O)[C@H]1O (stereo not given in full)	-45.9	87.0*	3.4	1.6
CCOC(=O)/C=c1/s/c(=C/c2ccc3cc(OC)ccc3c2)c(=O)n1CC(=O)NCc1ccc2c(c1)OCO2	-10.9	64.2*	-3.2	7.1
Cc1ccc(S(=O)(=O)N2CCN(C(=O)COC(=O)CCOc3ccccc3)CC2)c(C)c1	4.6	0.7	-3.8	-2.2
O=C(COC(=O)c1ccc(Cl)c(Cl)c1)Nc1cccnc1Cl	-45.8	1.7	-8.8	8.8
CC[C@H]1OC(=O)[C@H](C)[C@@H](O[C@H]2C[C@@](C)(OC)[C@@H](O)[C@H](C)O2)[C@H](C)[C@@H](O[C@@H]2O[C@H](C)C[C@H](N(C)C)[C@H]2O)[C@](C)(O)C[C@@H](C)CN(C)[C@H](C)[C@@H](O)[C@]1(C)O	-2.4	2.9	14.3	2.5
CCOCCCN(C(=O)CCC(=O)Nc1cc(C)on1)C(C(=O)NC(C)(C)C)c1ccccc1Cl (stereo not given)	9.6	0.1	-1.6	-5.6
COc1cccc(CNC(=O)CN(C)S(=O)(=O)c2ccc3c(c2)n(C)c(=O)c(=O)n3C)c1	-8.2	-0.8	-14.3	-1.6
SMILES	CRFBP-R2 block	CRFBP-R2 agonist	Cardiac RTF inh	cardiac RTF act
CC(C)Cn1cnc2c(SCc3ccccc3)nc(N)nc21	67.7*	1.6	-0.6	-7.0
CCCC(=NCc1ccccc1)C1=C(O)C(C(=O)OC)C(C)(C)CC1=O (stereo not given)	20.3	-0.5	1.1	1.6
CCCC(=O)N1CCc2cc(-c3nc(N)sc3C)ccc21	50.8*	-2.3	-5.7	2.0
O=C1CC(c2ccccc2)c2cccc(F)c21 (stereo not given)	16.0	-1.8	-7.4	1.9
CC(=O)Nc1ccc(NC2CCCCC2NS(=O)(=O)c2ccc(Cl)cc2)cc1 (stereo not given)	-19.9	2.2	-1.7	-0.9
CC(=O)c1cccc(N(CC(=O)NC2CCCCC2)C(=O)CCC(=O)Nc2nc(C)cs2)c1	-4.4	0.5	-9.6	-5.3
CCOc1ccccc1NC(=O)C1CCC(=O)N1S(=O)(=O)c1ccc(C)cc1 (stereo not given)	82.2*	-1.0	-0.3	-5.9
COC(=O)CN(C#N)c1nc(NCc2ccccc2)nc(OC)n1	-9.6	-1.9	-0.8	-2.6
NS(=O)(=O)c1ccc(CNC(=S)NC2CC2)cc1	8.6	-0.3	-11.8	2.9
O=C(O)C(=O)/C(=C\c1ccccc1)c1ccc2ccccc2n1	-7.6	17.9	0.2	4.1
CCOc1ccc(C(=O)OCC(=O)Nc2cccnc2Cl)cc1OCC	103.4*	1.2	-5.4	0.4
COc1ccccc1C/C(N)=N/OC(=O)COc1ccc(C)cc1C	54.0*	-2.3	-8.3	4.8
COc1ccc(C2C3=C(CC(C)(C)CC3=O)Nc3c2c(=O)n(C)c(=O)n3C)cc1OC (stereo not given)	112.6*	2.1	-12.2	6.9
O=C(O)C1C2C=CC(O2)C1C(=O)Nc1ccc(S(=O)(=O)Nc2ccccc2)cc1 (stereo not given)	53.9*	-0.5	0.5	-1.4
COc1cc(C(=O)NCCC(=O)NCc2cccs2)cc(OC)c1OC	-27.0	0.2	·	·
NC(=O)Cn1cnc2nc3n(c2c1=O)CCC3	7.5	0.1	-3.5	3.0
Cc1ccc(OCC(=O)N/N=C2\CC(=O)CC(C)(C)C2)c(Br)c1	8.0	-1.5	-1.5	1.8
COc1cccc([C@@H]2CC=C(C(=O)O)[C@H](c3ccccc3F)N2S(=O)(=O)c2ccc(C)cc2)c1	-0.2	1.8	-4.3	6.3
CSC1=NSC2=NC(=O)/C(=C\c3coc4ccccc4c3=O)C(=N)N12	-200.9	197.1*	-142.8	192.9*
COc1ccccc1-c1ccc(SCc2cccc(F)c2)nn1	53.4*	0.0	14.2	1.5
COC(=O)c1sc(N)c(C(=O)OC)c1COC(=O)C12CC3CC(CC(O)(C3)C1)C2	-1.0	-0.7	-40.8	2.3
Cc1ccccc1S(=O)(=O)Oc1cccc2c(O)cccc12	5.2	-0.6	3.1	-3.6
CCC(C)c1ccc(S(=O)(=O)N2CCN(CC(O)COCC3CCCO3)CC2)cc1 (stereo not given)	64.3*	0.8	10.3	2.2

Assay outcomes from PubChem BioAssay.
